Our source for the Potency values is PubChem BioAssay (NCATS).

Results filed as inconclusive are left out. Entries that show only a call come without a potency. The source made the active and inactive calls. Calls follow the shape of the dose curve; as a rule, active = well fitted cell-killing curve with a large enough effect; inconclusive = small, poorly fitted or top-dose-only effect; inactive = flat fitted curve, though single readings scatter.

The assay is described as follows: Cell Viability - LYMP1-002 - Assay at 40 hr (AID 994). Also: nearly all actives have a fitted effect of over 60% in size. Particulars: LYMP1-002 lymphoblastoid cell viability; series mostly up to 92.2 µM. The source says:
NIH Chemical Genomics Center [NCGC]
NIH Molecular Libraries Screening Centers Network [MLSCN]
National Institutes of Environmental Health Sciences [NIEHS]
National Toxicology Program [NTP]
We have developed a 1536-well cell-based assay for quantitative high throughput screening (qHTS) against a number of cell lines to determine in vitro cytotoxicity of small molecules. This particular assay uses a human lymphoblastoid cell line (LYMP1-002) purchased from Coriell Institute for Medical Research.
NCGC Assay Protocol Summary:
The CellTiter-Glo luminescent cell viability assay (Promega) is a homogeneous method to measure the number of viable cells in culture. The end point readout of this assay is based on quantitation of intracellular ATP, an indicator of metabolic activity, using the luciferase reaction. Luciferase catalyzes the oxidation of beetle Luciferin to oxyluciferin and light in the presence of ATP. The luminescent signal is proportional to amount of ATP present.
Using the CellTiter-Glo luminescent cell viability assay, the amount of cellular ATP was measured in the lymphoblastoid cell line with complete culture medium following compound treatment for 40 hours. The assay was performed in opaque white Kalypsys 1536-well plates. In the screen, tetraoctylammonium bromide was used as positive control. Library compounds were measured for their ability to cause acute toxicity in the cell line, as reflected by a decrease in intracellular ATP levels, in a concentration-dependent manner. […] AC50 values were determined from concentration-response data modeled with the standard Hill equation.
qHTS protocol for CellTiter Glo lymphoblastoid cellular assay
[Step] [Parameter] [Value] [Description]
1. Reagent; 5 uL; 2500 lymphoblastoid cells/well
2. Time; 5 hr; 37 C incubation
4. Controls; 23 nL; Tetraoctylammonium bromide 6.4pM to 92 uM
5. Time; 40 hr; 37 C incubation
6. Reagent; 5 uL; CellTiter Glo reagent
7. Time; 30 min; Room Temperature
8. Detection; Luminescence; Viewlux plate reader
Keywords: cell viability, cytotoxicity, lymphoblastoid cell line, luminescence, NTPHTS, NTPHTS_NCGC, NIEHS, DSSTox, MLSMR, MLSCN, NIH Roadmap, qHTS, NCGC
With `C/C=C\c1ccc(OC)cc1`, the Potency result is “inactive”.
In the case of `Cc1c(N=C=O)cccc1N=C=O` it was “inactive”.
Take `C=C(C)C1CC=C(C)C(O)C1` (stereo not given): the Potency entry is “inactive”.
To `O=C(O)c1ccccc1C(c1ccc(O)cc1)c1ccc(O)cc1` belongs “inactive”; to `CC1(C)CC(N=C=O)CC(C)(CN=C=O)C1` (stereo not given), “inactive”; to `O=C(O)c1ccc(O)cc1O`, “inactive”.
Take `CCO`: the Potency entry was “inactive”.
To `COC(=O)c1ccc(C=O)cc1` belongs “inactive”; to `CCCCCCCCCCCCCCC1CO1` (stereo not given), “inactive”; to `CC1=CC(C)(C)Nc2ccccc21`, “inactive”.
Turning to `O=C(O)c1ccccc1`, the Potency entry is “inactive”.
Turning to `CCO[Si](CCCN)(OCC)OCC`, the Potency result is “inactive”.
Turning to `COc1c2ccoc2cc2oc(=O)ccc12`, the Potency entry is “inactive”.
`Nc1ccc(Cl)cc1Cl`: the Potency result is “inactive”.
Regarding `c1ccccc1`, the Potency result is “inactive”.
To `O=C(/C=C/c1ccc(O)c(O)c1)O[C@@H](C(=O)O)[C@@H](OC(=O)/C=C/c1ccc(O)c(O)c1)C(=O)O` belongs “inactive”.
In the case of `Cc1ccccc1C`, the Potency entry is “inactive”.
To `CCCN(CCC)C(=O)SCC` belongs “inactive”; to `CC12CCC(CC1=O)C2(C)C` (stereo not given), “inactive”.
Take `Cc1ccc([N+](=O)[O-])c(C)c1`: the Potency result is “inactive”.
With `C=Cc1ccccc1Cl`, the Potency entry was “inactive”.
In the case of `CCCCC(CC)CN` (stereo not given) it was “inactive”; in that of `c1ccc2c(c1)c1cccc3ccc4cccc2c4c31`, “inactive”.
In the case of `O=S(=O)(O)c1ccccc1` it was “inactive”; in that of `CCC(C)c1ccccc1O` (stereo not given), “inactive”; in that of `OCCNCCO`, “inactive”.
To `C[C@H](CCC(=O)O)[C@H]1CC[C@H]2[C@@H]3CC[C@@H]4C[C@H](O)CC[C@]4(C)[C@H]3CC[C@]12C` belongs “inactive”.
`COc1cc(/C=C/c2ccccc2)oc(=O)c1`: the Potency result was “inactive”.
As for `C1OCOCO1`, the Potency entry was “inactive”.
`c1ccc2scnc2c1`: the Potency result was “inactive”.
For `O[C@@H]([C@H](O)[C@@H](O)CBr)[C@@H](O)CBr`, the Potency result is “inactive”.
On to `COC(=O)CCCCC(=O)OC`, for which the Potency entry is “inactive”.
Regarding `CCCCCCCCO`, the Potency result is “inactive”.
Turning to `CN(C)C=O`, the Potency result is “inactive”.
In the case of `Clc1cc(Cl)c(Cl)cc1Cl` it was “inactive”; in that of `c1ccc2c(c1)[nH]c1ccccc12`, “inactive”; in that of `O=[N+]([O-])c1cccc(Cl)c1Cl`, “inactive”.
As to `CCC(O)OC(O)CC` (stereo not given), the Potency result is “inactive”.
In the case of `Cc1cccc([N+](=O)[O-])c1C`, the Potency entry is “inactive”.
In the case of `Cc1ccc(N)c([N+](=O)[O-])c1` it was “inactive”.
